Common to all, as to assay: DAPPL (digital affinity profiling via proximity ligation, sequencing); 10 mM Tris-HCl pH 7.5, 50 mM NaCl, 1 mM DTT, 4% glycerol, room temperature, 30 min; GST-TFs on glutathione beads, 16-mer random dsDNA library, 0.1% formaldehyde crosslink after washing; high values mean tight binding
The target in one assay is T1, FLI1 (Homo sapiens, UniProt Q01543 1-452).
T1 sequence: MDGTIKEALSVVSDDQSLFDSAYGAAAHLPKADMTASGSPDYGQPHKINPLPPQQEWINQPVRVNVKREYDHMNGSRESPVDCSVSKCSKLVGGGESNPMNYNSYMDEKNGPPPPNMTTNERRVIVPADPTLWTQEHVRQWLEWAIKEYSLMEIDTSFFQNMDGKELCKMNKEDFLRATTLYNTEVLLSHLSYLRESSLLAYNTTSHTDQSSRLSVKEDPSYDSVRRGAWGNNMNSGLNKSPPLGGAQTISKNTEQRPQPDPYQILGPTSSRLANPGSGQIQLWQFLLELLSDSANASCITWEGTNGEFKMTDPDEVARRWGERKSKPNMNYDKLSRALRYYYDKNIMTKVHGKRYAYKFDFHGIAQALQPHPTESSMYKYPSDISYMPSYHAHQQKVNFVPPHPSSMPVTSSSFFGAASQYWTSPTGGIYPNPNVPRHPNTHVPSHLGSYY
Conditions: protein: recombinant; tags: N-terminal GST; dsDNA, one strand shown. An outline of the steps:
(§1)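 Beads coated with glutathione captured GST-fused human transcription factors that had been expressed in yeast, and the factors were then given DNA barcodes and pooled with a tag-only sample. The pools were incubated with 200 nmole of a random double-stranded 16-mer DNA library in Tris/NaCl/DTT/glycerol buffer for 30 min at room temperature, washed, crosslinked with 0.1% formaldehyde and proximity-ligated with BsaI/T4 ligase at 37 °C for 1 h. PCR amplification and Illumina NextSeq500 sequencing came last. Binding signal is each hexamer's read frequency for a factor divided by its frequency for the tag-only sample.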

The target in a further assay is T2, ELK1 (Homo sapiens, UniProt P19419 1-428).
T2 sequence: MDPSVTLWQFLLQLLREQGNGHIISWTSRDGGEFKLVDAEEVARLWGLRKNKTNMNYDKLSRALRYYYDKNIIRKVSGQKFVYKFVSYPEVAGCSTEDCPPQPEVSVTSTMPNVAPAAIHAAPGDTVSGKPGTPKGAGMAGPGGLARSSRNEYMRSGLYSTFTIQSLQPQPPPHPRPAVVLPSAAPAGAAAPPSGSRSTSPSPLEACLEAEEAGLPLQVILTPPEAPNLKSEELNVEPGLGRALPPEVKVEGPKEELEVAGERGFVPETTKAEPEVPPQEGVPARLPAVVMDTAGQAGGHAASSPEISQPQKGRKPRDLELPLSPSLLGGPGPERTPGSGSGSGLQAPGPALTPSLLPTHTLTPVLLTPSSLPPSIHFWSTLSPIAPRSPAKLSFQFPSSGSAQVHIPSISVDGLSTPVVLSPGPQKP
The following applies: protein: recombinant; tags: N-terminal GST; dsDNA, one strand shown. The method, boiled down: as §1

The target of another assay is T3, GABPA (Homo sapiens, UniProt Q06546 1-454).
T3 sequence: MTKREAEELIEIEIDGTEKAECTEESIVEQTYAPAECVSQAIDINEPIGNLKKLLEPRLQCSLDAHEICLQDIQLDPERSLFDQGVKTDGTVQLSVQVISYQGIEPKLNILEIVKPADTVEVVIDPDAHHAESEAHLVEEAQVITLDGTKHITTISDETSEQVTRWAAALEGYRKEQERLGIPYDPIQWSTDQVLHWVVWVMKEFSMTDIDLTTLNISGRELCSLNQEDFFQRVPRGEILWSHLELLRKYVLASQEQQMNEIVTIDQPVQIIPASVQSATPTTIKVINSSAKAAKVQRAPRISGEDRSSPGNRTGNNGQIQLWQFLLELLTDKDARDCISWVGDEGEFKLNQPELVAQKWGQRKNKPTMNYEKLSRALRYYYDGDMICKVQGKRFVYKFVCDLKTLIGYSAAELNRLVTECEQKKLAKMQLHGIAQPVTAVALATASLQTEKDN
Conditions: protein: recombinant; tags: N-terminal GST; dsDNA, one strand shown. The method, boiled down: as §1

The target of another assay is T4, ERG (Homo sapiens, UniProt P11308 1-479).
T4 sequence: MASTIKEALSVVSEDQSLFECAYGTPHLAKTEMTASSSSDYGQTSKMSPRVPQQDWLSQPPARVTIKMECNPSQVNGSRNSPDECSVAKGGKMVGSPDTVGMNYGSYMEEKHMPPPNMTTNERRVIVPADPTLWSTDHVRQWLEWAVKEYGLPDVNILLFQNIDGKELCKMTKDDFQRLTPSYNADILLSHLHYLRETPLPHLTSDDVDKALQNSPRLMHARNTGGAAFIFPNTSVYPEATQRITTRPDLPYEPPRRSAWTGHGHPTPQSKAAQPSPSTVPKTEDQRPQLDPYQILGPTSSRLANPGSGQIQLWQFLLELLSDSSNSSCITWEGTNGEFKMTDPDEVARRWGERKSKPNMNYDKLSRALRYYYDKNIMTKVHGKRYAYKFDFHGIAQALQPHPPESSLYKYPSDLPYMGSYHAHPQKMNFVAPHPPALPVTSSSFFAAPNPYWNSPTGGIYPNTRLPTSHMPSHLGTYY
The following applies: protein: recombinant; tags: N-terminal GST; dsDNA, one strand shown. An outline of the steps: as §1

The target of another assay is ELF1 (Homo sapiens, UniProt P32519 1-619). Conditions: protein: recombinant; tags: N-terminal GST; dsDNA, one strand shown. An outline of the steps: as §1
A further assay has as its target T5, EHF (Homo sapiens, UniProt Q9NZC4 1-300).
T5 sequence: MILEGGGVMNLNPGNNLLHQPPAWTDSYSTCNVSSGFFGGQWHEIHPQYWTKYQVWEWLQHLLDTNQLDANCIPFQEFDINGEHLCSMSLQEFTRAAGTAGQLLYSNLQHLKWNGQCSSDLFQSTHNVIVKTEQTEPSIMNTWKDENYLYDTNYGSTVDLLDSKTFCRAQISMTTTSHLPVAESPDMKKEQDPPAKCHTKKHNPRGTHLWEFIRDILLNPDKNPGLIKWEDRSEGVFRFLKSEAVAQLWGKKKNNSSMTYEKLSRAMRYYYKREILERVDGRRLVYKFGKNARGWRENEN
Conditions: protein: recombinant; tags: N-terminal GST; dsDNA, one strand shown. The method, boiled down: as §1

Another assay has as its target SPI1 (Homo sapiens, UniProt P17947 1-270). The following applies: protein: recombinant; tags: N-terminal GST; dsDNA, one strand shown. The method, boiled down:
as §1

A further assay addresses T6, ELK3 (Homo sapiens, UniProt P41970 1-407).
T6 sequence: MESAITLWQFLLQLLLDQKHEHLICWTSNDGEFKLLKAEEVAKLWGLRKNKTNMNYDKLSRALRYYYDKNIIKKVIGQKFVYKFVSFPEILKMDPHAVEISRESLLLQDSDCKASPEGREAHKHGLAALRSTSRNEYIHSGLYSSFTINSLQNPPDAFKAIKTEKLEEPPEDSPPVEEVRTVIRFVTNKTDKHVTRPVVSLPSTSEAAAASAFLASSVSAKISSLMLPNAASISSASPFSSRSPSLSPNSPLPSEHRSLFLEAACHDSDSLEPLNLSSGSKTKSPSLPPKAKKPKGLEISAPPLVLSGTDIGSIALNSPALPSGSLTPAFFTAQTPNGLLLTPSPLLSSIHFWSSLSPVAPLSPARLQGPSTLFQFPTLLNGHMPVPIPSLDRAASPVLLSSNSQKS
Conditions: protein: recombinant; tags: N-terminal GST; dsDNA, one strand shown. The method, boiled down: as §1

The target of a further assay is T7, FEV (Homo sapiens, UniProt Q99581 1-238).
T7 sequence: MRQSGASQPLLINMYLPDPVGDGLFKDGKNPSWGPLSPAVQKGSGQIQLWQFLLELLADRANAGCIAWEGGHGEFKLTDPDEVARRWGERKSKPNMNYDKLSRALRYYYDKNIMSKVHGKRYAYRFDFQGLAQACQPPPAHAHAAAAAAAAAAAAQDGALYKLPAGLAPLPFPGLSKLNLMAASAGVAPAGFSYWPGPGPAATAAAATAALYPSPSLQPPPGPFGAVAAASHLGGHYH
The following applies: protein: recombinant; tags: N-terminal GST; dsDNA, one strand shown. The method, boiled down: as §1

Another assay has as its target ETV5 (Homo sapiens, UniProt P41161 1-510). Conditions: protein: recombinant; tags: N-terminal GST; dsDNA, one strand shown. The method, boiled down: as §1
Another assay deals with HSF1 (Homo sapiens, UniProt Q00613 1-529). Conditions: protein: recombinant; tags: N-terminal GST; chain copies: 3; dsDNA, one strand shown. An outline of the steps: as §1
The next assay addresses T8, SPIC (Homo sapiens, UniProt Q8N5J4 1-248).
T8 sequence: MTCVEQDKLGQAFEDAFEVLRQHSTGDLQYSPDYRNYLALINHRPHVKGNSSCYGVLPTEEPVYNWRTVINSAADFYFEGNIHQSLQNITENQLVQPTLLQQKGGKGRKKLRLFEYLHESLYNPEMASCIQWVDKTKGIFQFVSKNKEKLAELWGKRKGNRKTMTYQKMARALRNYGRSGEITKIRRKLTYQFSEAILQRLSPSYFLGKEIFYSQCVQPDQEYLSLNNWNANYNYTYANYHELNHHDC
Conditions: protein: recombinant; tags: N-terminal GST; dsDNA, one strand shown. An outline of the steps: as §1

A further assay concerns the target ELF4 (Homo sapiens, UniProt Q99607 1-663). Conditions: protein: recombinant; tags: N-terminal GST; dsDNA, one strand shown. The method, boiled down:
as §1

The target in a further assay is T9, ETV2 (Homo sapiens, UniProt O00321 1-342).
T9 sequence: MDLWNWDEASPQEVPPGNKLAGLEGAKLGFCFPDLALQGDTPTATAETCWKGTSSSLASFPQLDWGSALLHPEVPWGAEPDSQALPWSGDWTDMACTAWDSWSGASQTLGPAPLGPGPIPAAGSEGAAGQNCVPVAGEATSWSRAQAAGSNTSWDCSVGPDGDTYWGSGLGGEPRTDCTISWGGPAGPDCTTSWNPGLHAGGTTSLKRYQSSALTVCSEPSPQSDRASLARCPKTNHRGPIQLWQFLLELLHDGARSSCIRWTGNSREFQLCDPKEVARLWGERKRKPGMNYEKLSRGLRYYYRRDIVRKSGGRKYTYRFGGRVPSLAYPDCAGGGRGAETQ
Conditions: protein: recombinant; tags: N-terminal GST; dsDNA, one strand shown. The method, boiled down:
as §1

The next assay deals with CRX (Homo sapiens, UniProt O43186 1-299). The following applies: protein: recombinant; tags: N-terminal GST; dsDNA, one strand shown. An outline of the steps: as §1
The next assay deals with ETV1 (Homo sapiens, UniProt P50549 1-477). Conditions: protein: recombinant; tags: N-terminal GST; dsDNA, one strand shown. The method, boiled down:
as §1

Sequence of ELF1 (P32519 whole entry): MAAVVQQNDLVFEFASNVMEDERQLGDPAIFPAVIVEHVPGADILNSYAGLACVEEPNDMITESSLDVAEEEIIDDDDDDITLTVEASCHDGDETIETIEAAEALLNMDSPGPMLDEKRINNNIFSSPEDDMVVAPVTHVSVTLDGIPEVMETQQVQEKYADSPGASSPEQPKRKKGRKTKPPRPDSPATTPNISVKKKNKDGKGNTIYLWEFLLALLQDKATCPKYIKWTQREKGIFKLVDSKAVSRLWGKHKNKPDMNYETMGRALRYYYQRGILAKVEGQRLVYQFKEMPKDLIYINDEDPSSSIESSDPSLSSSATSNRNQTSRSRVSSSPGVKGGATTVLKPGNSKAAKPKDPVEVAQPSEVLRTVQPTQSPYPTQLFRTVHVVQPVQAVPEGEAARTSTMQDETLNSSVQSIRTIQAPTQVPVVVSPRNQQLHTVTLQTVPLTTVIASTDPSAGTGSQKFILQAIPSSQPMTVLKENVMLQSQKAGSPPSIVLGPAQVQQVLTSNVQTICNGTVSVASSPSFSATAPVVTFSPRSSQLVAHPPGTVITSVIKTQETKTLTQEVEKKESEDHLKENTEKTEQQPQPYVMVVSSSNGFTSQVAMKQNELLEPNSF
Sequence of ETV1 (P50549 whole entry): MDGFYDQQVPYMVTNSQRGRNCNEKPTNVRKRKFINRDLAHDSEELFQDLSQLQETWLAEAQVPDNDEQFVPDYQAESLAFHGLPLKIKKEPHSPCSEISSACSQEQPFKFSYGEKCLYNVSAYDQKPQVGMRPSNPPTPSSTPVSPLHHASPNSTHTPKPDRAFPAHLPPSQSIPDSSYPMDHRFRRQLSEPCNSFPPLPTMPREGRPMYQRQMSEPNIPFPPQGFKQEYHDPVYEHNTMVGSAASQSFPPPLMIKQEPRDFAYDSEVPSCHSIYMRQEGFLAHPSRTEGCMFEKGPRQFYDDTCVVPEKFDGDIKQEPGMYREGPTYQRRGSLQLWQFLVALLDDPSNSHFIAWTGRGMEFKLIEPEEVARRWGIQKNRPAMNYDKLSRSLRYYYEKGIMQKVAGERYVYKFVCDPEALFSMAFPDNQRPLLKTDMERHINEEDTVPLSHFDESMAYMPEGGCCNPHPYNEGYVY
Sequence of HSF1 (Q00613 whole entry): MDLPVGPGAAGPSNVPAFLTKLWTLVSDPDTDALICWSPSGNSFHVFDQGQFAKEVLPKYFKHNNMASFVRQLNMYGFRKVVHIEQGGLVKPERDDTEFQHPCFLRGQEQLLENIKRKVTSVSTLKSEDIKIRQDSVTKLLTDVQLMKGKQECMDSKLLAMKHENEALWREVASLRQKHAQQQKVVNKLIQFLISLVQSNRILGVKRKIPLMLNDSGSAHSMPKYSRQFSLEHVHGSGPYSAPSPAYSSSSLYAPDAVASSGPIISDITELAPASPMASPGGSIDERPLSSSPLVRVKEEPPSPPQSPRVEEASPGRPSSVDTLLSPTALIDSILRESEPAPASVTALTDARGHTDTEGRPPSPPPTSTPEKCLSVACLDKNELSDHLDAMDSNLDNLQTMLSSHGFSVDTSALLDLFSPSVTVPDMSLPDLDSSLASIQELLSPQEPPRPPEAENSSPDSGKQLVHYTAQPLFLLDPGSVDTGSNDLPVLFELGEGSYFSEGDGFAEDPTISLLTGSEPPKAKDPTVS
Sequence of CRX (O43186 whole entry): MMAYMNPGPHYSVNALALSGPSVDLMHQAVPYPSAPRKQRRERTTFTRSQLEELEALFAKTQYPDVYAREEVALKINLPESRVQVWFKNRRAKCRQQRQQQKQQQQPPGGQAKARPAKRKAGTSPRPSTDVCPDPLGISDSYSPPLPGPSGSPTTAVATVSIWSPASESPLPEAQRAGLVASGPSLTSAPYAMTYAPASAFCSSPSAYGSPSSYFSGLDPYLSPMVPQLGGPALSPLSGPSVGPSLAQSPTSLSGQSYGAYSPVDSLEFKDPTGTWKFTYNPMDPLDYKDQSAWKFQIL
Sequence of ELF4 (Q99607 whole entry): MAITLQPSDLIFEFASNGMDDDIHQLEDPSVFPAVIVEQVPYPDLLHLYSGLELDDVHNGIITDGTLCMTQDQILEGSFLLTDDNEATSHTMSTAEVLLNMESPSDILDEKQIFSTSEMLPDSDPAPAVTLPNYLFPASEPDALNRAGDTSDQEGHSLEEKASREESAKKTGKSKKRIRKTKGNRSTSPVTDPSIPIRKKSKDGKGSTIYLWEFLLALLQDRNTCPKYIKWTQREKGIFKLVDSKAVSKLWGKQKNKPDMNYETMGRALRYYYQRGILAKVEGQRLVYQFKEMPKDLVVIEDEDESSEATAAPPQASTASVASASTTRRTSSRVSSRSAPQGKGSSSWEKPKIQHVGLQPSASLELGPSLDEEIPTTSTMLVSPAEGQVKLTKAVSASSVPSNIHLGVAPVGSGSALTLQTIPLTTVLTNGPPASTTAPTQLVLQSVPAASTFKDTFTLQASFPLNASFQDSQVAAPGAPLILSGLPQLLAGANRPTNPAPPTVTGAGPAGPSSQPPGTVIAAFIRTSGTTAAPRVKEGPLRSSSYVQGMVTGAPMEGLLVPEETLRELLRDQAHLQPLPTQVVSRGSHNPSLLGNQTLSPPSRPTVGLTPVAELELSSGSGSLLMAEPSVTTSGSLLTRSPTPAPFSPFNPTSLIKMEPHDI
Sequence of ETV5 (P41161 whole entry): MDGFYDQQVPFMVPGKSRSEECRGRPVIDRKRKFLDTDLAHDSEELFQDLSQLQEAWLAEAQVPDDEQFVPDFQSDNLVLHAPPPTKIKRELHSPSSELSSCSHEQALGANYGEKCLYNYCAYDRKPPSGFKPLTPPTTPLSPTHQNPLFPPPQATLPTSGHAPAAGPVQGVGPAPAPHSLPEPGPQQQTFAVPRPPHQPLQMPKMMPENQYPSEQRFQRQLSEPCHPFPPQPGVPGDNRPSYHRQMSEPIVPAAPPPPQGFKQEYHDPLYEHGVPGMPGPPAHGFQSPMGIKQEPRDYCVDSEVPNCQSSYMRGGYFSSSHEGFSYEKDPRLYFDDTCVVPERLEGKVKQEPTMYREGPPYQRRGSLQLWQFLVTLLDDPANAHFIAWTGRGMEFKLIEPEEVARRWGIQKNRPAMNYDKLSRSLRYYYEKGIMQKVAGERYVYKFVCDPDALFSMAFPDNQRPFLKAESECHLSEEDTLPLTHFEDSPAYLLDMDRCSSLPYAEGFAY

Consider TAGCAG, for which the binding signal in the assay with FLI1 is 1.07 fold enrichment (6-mer frequency, TF over GST control); in the assay with ELK1, 1.08 fold enrichment (6-mer frequency, TF over GST control); with GABPA, 1.03 fold enrichment (6-mer frequency, TF over GST control); with ERG, 1.11 fold enrichment (6-mer frequency, TF over GST control); with ELF1 it was 1.09 fold enrichment (6-mer frequency, TF over GST control); with EHF, 1 fold enrichment (6-mer frequency, TF over GST control). Further, the binding signal was 1 fold enrichment (6-mer frequency, TF over GST control) with SPI1; 1.19 fold enrichment (6-mer frequency, TF over GST control) with ELK3; 1.03 fold enrichment (6-mer frequency, TF over GST control) in the assay with FEV; 1.04 fold enrichment (6-mer frequency, TF over GST control) with ETV5; 1.12 fold enrichment (6-mer frequency, TF over GST control) with HSF1; 1.04 fold enrichment (6-mer frequency, TF over GST control) with SPIC. The binding signal in the assay with ELF4 was 1.05 fold enrichment (6-mer frequency, TF over GST control); with ETV2, 1.06 fold enrichment (6-mer frequency, TF over GST control); with CRX, 1.23 fold enrichment (6-mer frequency, TF over GST control); with ETV1, 1.02 fold enrichment (6-mer frequency, TF over GST control).

For the origin of these results see paper PMC7862700, “An all-to-all approach to the identification of sequence-specific readers for epigenetic DNA modifications on cytosine”.
